# Hits are enriched below; roughly 9% of the tested compounds scored in any of these assays.
# ALOX12 inh: Primary qHTS assay for inhibitors of human arachidonate 12S-lipoxygenase (ALOX12): Round 2; 580,000 tested, 1.1% active; Potency, µM (top dose mostly 108 µM), actives largely listed as inhibitors; Polyunsaturated fatty acid lipoxygenase ALOX12 (Homo sapiens), P18054; purified 12hLO, xylenol orange hydroperoxide absorbance
# Target sequence (P18054 whole entry, looked up): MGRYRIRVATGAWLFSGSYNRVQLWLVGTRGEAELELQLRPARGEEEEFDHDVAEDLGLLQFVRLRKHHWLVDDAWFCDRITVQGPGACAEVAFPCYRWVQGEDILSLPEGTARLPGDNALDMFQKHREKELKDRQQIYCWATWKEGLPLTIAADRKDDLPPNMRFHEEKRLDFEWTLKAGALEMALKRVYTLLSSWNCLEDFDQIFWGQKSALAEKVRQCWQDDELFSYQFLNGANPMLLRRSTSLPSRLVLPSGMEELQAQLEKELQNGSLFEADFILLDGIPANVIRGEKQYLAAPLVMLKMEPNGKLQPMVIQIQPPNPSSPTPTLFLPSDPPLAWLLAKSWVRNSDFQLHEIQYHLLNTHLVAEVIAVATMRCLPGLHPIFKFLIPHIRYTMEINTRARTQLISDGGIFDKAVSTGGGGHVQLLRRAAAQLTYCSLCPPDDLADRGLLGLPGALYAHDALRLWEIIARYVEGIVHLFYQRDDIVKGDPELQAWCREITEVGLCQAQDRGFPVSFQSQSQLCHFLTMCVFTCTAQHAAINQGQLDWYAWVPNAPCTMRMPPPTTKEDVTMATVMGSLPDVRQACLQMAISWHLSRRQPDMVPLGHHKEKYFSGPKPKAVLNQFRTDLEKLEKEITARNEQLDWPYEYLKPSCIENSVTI
#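 Hydroperoxide product was detected by ferrous iron/xylenol orange as the 573 to 405 nm absorbance ratio. Arachidonic acid at 40 uM (final) was turned over for 30 min at room temperature by 150 nM human 12hLO, pH 7.0 Hepes buffer, after 15 min compound preincubation.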
# BAZ2B inh: qHTS Assay for Inhibitors of BAZ2B; AlphaScreen BAZ2B-H3K14Ac peptide displacement; Potency, µM (titrated, usually from 114 µM), usual class: inhibitors; 360,000 tested, 4.4% active; AID 504333, 2011; also: nearly all actives have a fitted effect of over 60% in size
#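 BAZ2B (50 nM) with biotin-H3(5-23)K14Ac peptide (50 nM) in PBS pH 7.4, 0.01% Tween-20, preformed 30 min, then compound 30 min at room temperature; top concentration 110uM. AlphaScreen streptavidin donor/nickel chelate acceptor beads (10 ug/mL final), 20 min dark, signal read.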
# HP1b binding inh: HTS for Inhibitors of HP1-beta Chromodomain Interactions with Methylated Histone Tails; Chromobox protein homolog 1 (Homo sapiens), P83916; AlphaScreen HP1-beta / biotin-H3K9me3 peptide binding; Potency, µM (doses to about 114 µM), hits mostly inhibitors; 390,000 tested, 0.56% active; also: nearly all actives have a fitted effect of over 70% in size
#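 HP1-beta protein (50 nM final) preincubated 30 min at room temperature with biotinylated H3(1-18)K9me3 peptide (50 nM) in PBS pH 7.4, 0.01% Tween-20, then compound added for 30 min. AlphaScreen streptavidin donor/nickel chelate acceptor beads (10 ug/mL final), 30 min dark, luminescence read.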
# G9a block: qHTS Assay for Inhibitors of Histone Lysine Methyltransferase G9a. Histone-lysine N-methyltransferase EHMT2 (Homo sapiens), Q96KQ7. G9a H3K9 monomethylation, AlphaScreen, 2 h. Potency, µM (top dose mostly 102 µM), hits mostly inhibitors. 350,000 tested, 8.8% active. AID 504332, 2011; also: nearly all actives have a fitted effect of over 75% in size
#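 G9a (20 nM) preincubated 15 min RT with compounds, then 500 nM biotinylated H3K9 peptide and 20 uM SAM added; 2 h RT reaction. Monomethyl-H3K9 product detected by AlphaScreen with anti-H3K9me1 antibody, streptavidin donor and anti-rabbit IgG acceptor beads.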
# PLK1 PBD inh: qHTS for Inhibitors of PLK1-PDB (polo-like kinase 1 - polo-box domain): Primary Screen. Plk1 PBD binding of FITC phosphopeptide, fluorescence polarization. Potency, µM, most hits filed as inhibitors. AID 720504, 2013. Serine/threonine-protein kinase PLK1 (Homo sapiens), P53350. 360,000 tested, 2.8% active; also: series mostly up to about 57 µM; nearly all actives have a fitted effect of over 65% in size
# JMJD2A Tudor: qHTS Assay for Inhibitors of JMJD2A-Tudor Domain | AlphaScreen JMJD2A-Tudor / H3K4me3 peptide binding | Potency, µM (top dose mostly 114 µM), hits mostly inhibitors | 390,000 tested, 4.4% active | AID 504339, 2011; also: nearly all actives have a fitted effect of over 50% in size
# Hits are given with their value; 0 = inactive; ? = inconclusive; - = no result shown; [ ] = remark or other dose. Calls follow the shape of the dose curve; as a rule, active = well fitted curve in the direction sought with a large enough effect; inconclusive = small, poorly fitted or top-dose-only effect, or another doubt; inactive = no such curve, though single readings can be large; an effect the other way counts as inactive or inconclusive.
SMILES,ALOX12 inh,BAZ2B inh,HP1b binding inh,G9a block,PLK1 PBD inh,JMJD2A Tudor
COc1ccc(N2CCN(C(=O)CSc3c4c(nc5ccc(Cl)cc35)CCCC4)CC2)cc1,0,-,0,11µM,-,22µM
Cc1ccc(O)c(NC(=S)NC(=O)c2ccc(-c3ccc(Cl)cc3)o2)c1,?,-,0,-,0,0[11.4 µM]
COC(=O)CSc1nnc(-c2cccnc2)n1C,0,0,0,0,0,0
CCCCCCCCCCCCCCCC[n+]1cccc2ccccc21,?,50.1µM,0,6.31µM,?,?
O=C1CN(C(=O)COc2ccc(Br)cc2F)c2ccccc2N1,0,0,0,44.7µM,0,0
Cc1ccc(/C=N/NC(=O)c2cc(-c3ccc(C)o3)[nH]n2)cc1,0,0,0,0,0,0
O=C(NCc1ccc(S(=O)(=O)Nc2ccccc2Cl)s1)c1ccccc1,0,0,0,79µM,0,0
C#CCOC(=O)CCCNc1ccc([N+](=O)[O-])cc1[N+](=O)[O-],0,50µM,0,0,0,56µM
COC(=O)NNC(=O)c1ccc(Cl)cc1Cl,0,0,0,0,0,0
COc1ccc(/C=C/C(=O)c2ccccc2O)cc1,-,?,0,45µM,0,63µM
S=c1cn[nH]c2ccccc12,40µM,-,89µM,-,?,4.5µM
COc1ccc(C(CNC(=O)C(C)Oc2ccc(Br)cc2)N2CCCC2)cc1 (stereo not given),0,0,0,0,0,0
O=C(CC1CCCC1)N1CCN(S(=O)(=O)c2ccccc2)CC1,0,0,0,0[12.7 µM],0,0
C=C(C(=O)c1ccccc1)C(NC(C)(C)C)c1ccccc1 (stereo not given),0,-,0,-,0,0
COc1ccc2nc(SCC(=O)Nc3cc(OC)c(OC)cc3C(=O)O)c(C)cc2c1,0,0,0,56µM,30µM,?
Brc1ccc(/C=N/Nc2nc3ccccc3o2)cc1,?,0,0,28µM,0,0
CC1(C)Cc2c(sc3ncnc(NN)c23)CO1,0,79µM,0,0,0,50µM
CCOC(=O)C1(C)C=C(Nc2ccc(OC)cc2)C(=O)N1c1ccccc1 (stereo not given),0,0,0,?,-,0
Cn1c(-c2cn(C3CCNCC3)nn2)nc2ccccc21,0,-,-,-,-,-
Cc1c([N+](=O)[O-])cc(C(=O)Oc2cccc(C(=S)N3CCOCC3)c2)cc1[N+](=O)[O-],0,?,0,16µM,?,0
CCN(CC1COc2ccccc2O1)C(=O)CN1C(=O)NC(C)(c2ccccc2)C1=O (stereo not given),0,0,0,0[12.7 µM],0,0
CCOC(=O)C1CCCN(S(=O)(=O)CCNC(=O)c2cccc(OC)c2)C1 (stereo not given),0,0,0,11.2µM,0,0
Cc1ccc(S(=O)(=O)N2CCC(C)CC2)c([N+](=O)[O-])c1,?,0,?,0,23.8µM,0[11.4 µM]
Cc1ccc(C2Nc3ccc4ccccc4c3C3=C2C(=O)CC(C)(C)C3)o1 (stereo not given),?,0,0,?,0,0
N#Cc1c(/N=C/c2ccco2)oc(-c2ccccc2)c1-c1ccccc1,?,0,0,?,0,28µM
SMILES,ALOX12 inh,BAZ2B inh,HP1b binding inh,G9a block,PLK1 PBD inh,JMJD2A Tudor
Cc1ccc(-n2c(C)n[nH]c2=S)cc1,0,0,0,22.4µM,0,10µM
c1ccc(-c2onc(-c3ccco3)c2-c2ccc3[nH]ccc3c2)cc1,?,?,0,39.8µM,0,?
O=C1CC(Nc2ccc(N3CCOCC3)cc2)C(=O)N1c1ccccc1 (stereo not given),-,0,0,?,0,0
CCCOc1ccc(N2C(=O)CC(NCc3ccc(S(N)(=O)=O)cc3)C2=O)cc1 (stereo not given),?,0,0,0,0,0
CCc1nn2c(=O)cc(COC(=O)c3ccccc3NC(=O)C3CCCCC3)nc2s1,0,0,0,0,-,0
Cc1cccc(C2NC(=O)c3ccccc3N2)c1 (stereo not given),0,-,0,-,0,0
CC(=O)c1cn(-c2ccc([N+](=O)[O-])cc2)c(=O)n(C)c1=O,0,-,0,-,0,0
Cc1nnc(SCC(=O)Nc2ccc3c(c2)OCCO3)s1,0,0,0,0,0,0
CCN(CCCNC(=O)C1CCC(=O)N1Cc1ccc(C)cc1)c1cccc(C)c1 (stereo not given),0,?,0,0[0.501 µM],0,?
COC(Cn1c2c(c3cc(C)ccc31)CCCC2NCc1ccccc1)OC (stereo not given),0,40µM,0,45µM,0,?
COC(=O)C1CCN([C@H]2[C@@H]3OC[C@@H](O3)[C@@H](NC(=O)Nc3cccc(C#N)c3)[C@@H]2O)CC1,0,-,-,-,-,-
Nc1nccnc1C(=O)Nc1ccc2ccccc2n1,10µM,-,-,-,-,-
Oc1ccc2ccccc2c1CN1CCN(C/C=C/c2ccccc2)CC1,?,?,0,10µM,0,?
COc1cc(/C=C(\C#N)c2nc3ccc(C)cc3[nH]2)c([N+](=O)[O-])cc1OC,0,0,0,-,0,0
O=C(O)CCc1nn2c3ccccc3n(CCO)c2nc1=O,0,0,0,?,0,0
O=C(O)Cn1c(P(=O)(O)c2ccccc2)nc2ccccc21,?,?,0,32µM,0,35µM
Cc1nnc(SCc2ccc(CC(=O)O)cc2)o1,0,0,0,0,0,0
COc1c(F)c(F)c(C(=O)Nc2ccc(N3CCN(Cc4ccccc4)CC3)cc2)c(F)c1F,?,0,0,18µM,0,0
O=C1C=CC(=O)N1Cc1ccncc1,?,-,0,-,0,0
CN(C)c1ccc(C=Nc2ccccc2)cc1,0,0,0,0,0,0
S=c1[nH]nc(-c2ccc(Cl)cc2Cl)n1-c1ccccc1,?,0,0,6.3µM,0,0
O=C(Nc1ccccc1N1CCN(C(=O)c2ccc(Cl)cc2)CC1)c1cc2ccccc2o1,0,0,0,0[12.7 µM],29.9µM,0[11.4 µM]
Nc1nc(SCc2ccc(Br)cc2)c2ncn(C3OC(CO)C(O)C3O)c2n1 (stereo not given),?,-,0,-,0,0
CC(=O)c1cc(-c2ccccc2)n(CC(=O)N2CCCCC2)c1C,0,?,0,0,0,0
Cc1cccc(N(C(=O)c2snc(C(N)=O)c2N)C(C(=O)NCc2ccccc2)c2ccncc2)c1 (stereo not given),0,0,?,50µM,0,0
SMILES,ALOX12 inh,BAZ2B inh,HP1b binding inh,G9a block,PLK1 PBD inh,JMJD2A Tudor
C/C(=N\NC(=O)c1cc(-c2cccc(OC(C)C)c2)nc2ccccc12)c1cccnc1,0,0,0,0,0,0
O=C(c1ccccc1N1CCOCC1)N1CCCC(Nc2ccc(F)cc2)C1 (stereo not given),0,?,0,0,0,0
CCn1c(SCc2nc3ccccc3nc2C)nnc1-c1cccs1,0,0,0,0,0,0
CN(C)C(=O)CSc1ncccc1-c1nc2ccccc2[nH]1,?,0,0,0,0,0
O=S(=O)(Nc1cc(S(=O)(=O)N2CCOCC2)ccc1O)c1ccc2c(c1)OCCCO2,?,56.2µM,?,1.26µM,4.74µM,0
Cc1ccc(CNC(=O)Cn2c(=O)n(-c3ccc(Cl)cc3)c(=O)c3c(C)c(C)sc32)cc1,0,0,0,0,-,0

# Bioassay records (PubChem)
